Source: PubChem BioAssay (Tox21)
Activity calls are given as the source filed them. Calls follow the shape of the dose curve; as a rule, active = well fitted curve in the direction sought with a large enough effect in the repeat runs; inconclusive = weak or mixed curves; inactive = flat fitted curve, though single readings scatter.

Columns and labels:
[1] = qHTS assay to test for compound auto fluorescence at 535 nm (green) in HEK293 cells (AID 720680)
[2] = qHTS assay to test for compound auto fluorescence at 460 nm (blue) in HEK293 cell free culture (AID 720681)
How it was run: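 Blue fluorescence (Ex 405/Em 460 nm, triamterene-equivalent) was read immediately after pin transfer of compound or DMSO into medium (DMEM, 10% FBS) without cells.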

[3] = qHTS assay to test for compound auto fluorescence at 535 nm (green) in HEK293 cell free culture (AID 720682)
How it was run: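 Measurement is a direct plate read of green fluorescence (485 nm in, 535 nm out) after compound addition to serum-supplemented DMEM lacking cells, with fluorescein used to express intensities.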

[4] = qHTS assay to test for compound auto fluorescence at 590 nm (red) in HEK293 cell free culture (AID 720683)
How it was run: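 Red-channel autofluorescence of compounds in culture medium (DMEM, 10% FBS), no cells, measured at 540/590 nm. Rose Bengal sodium is the reference fluorophore for equivalence.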

[5] = qHTS assay to test for compound auto fluorescence at 590 nm (red) in HepG2 cell free culture (AID 720684)
How it was run: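 Plate contents were MEM with 10% FBS plus test compound or DMSO, no cells. Fluorescence was recorded with 540 nm excitation and 590 nm emission.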

[6] = qHTS assay to test for compound auto fluorescence at 460 nm (blue) in HepG2 cell free culture (AID 720685)
How it was run: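 Compound (23 nL) or DMSO pinned into cell-free MEM with 10% FBS; blue fluorescence read at 405/460 nm excitation/emission, expressed as auto-fluorescence equivalency to triamterene.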

[7] = qHTS assay to test for compound auto fluorescence at 535 nm (green) in HepG2 cell free culture (AID 720686)
[8] = qHTS assay to test for compound auto fluorescence at 460 nm (blue) in HepG2 cells (AID 720687)
How it was run: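 Blue-channel autofluorescence (Ex/Em 405/460 nm, triamterene-equivalent) was measured after 1 hr compound exposure at 37 C, 5% CO2. Cells were HepG2, plated overnight at 37 C in MEM plus 10% FBS.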
% is scaled to controls: 0 for no effect and ±100 for the full control effect.

CC1=CC[C@H](C(C)C)C=C1
inactive: outcome [1] | outcome [2] | outcome [3] | Potency [4] | Potency [5] | outcome [6] | Potency [7] | outcome [8]

O=C(Cl)c1cc(C(=O)Cl)cc(C(=O)Cl)c1
inactive: outcome [1] | outcome [2] | outcome [3] | Potency [4] | Potency [5] | outcome [6] | Potency [7] | outcome [8]

Cc1cccc(Nc2ccccc2)c1
inactive: outcome [1] | outcome [2] | outcome [3] | Potency [4] | Potency [5] | outcome [6] | Potency [7]

COc1ccc(C(=O)Nc2nc3ccccc3c(NCc3ccccc3)c2C#N)cc1
inactive: outcome [1] | outcome [2] | outcome [3] | Potency [4] | Potency [5] | outcome [6] | Potency [7] | outcome [8]

COc1cc2nc(N3CCN(C(=O)C4COc5ccccc5O4)CC3)nc(N)c2cc1OC (configuration not stated)
inactive: outcome [1] | outcome [2] | outcome [3] | Potency [4] | Potency [5] | outcome [6] | Potency [7] | outcome [8]

CC(=O)OC[C@H]1O[C@@H](n2ncc(=O)[nH]c2=O)[C@H](OC(C)=O)[C@@H]1OC(C)=O
inactive: outcome [1] | outcome [2] | outcome [3] | Potency [4] | Potency [5] | outcome [6] | Potency [7] | outcome [8]

CCc1cc(C2=C(C(=O)O)N(c3ccccc3C(F)(F)F)S(=O)(=O)c3ccccc32)cc2c1OCO2
inactive: outcome [1] | outcome [2] | outcome [3] | Potency [4] | Potency [5] | outcome [6] | Potency [7] | outcome [8]

CC1=CC=C(C(C)C)CC1
inactive: outcome [1] | outcome [2] | outcome [3] | Potency [4] | Potency [5] | outcome [6] | Potency [7] | outcome [8]

CC(=O)[O][Al]
inactive: outcome [1] | outcome [2] | outcome [3] | Potency [4] | Potency [5] | outcome [6] | Potency [7]

O=C(O)C1(C(=O)Nc2ccc(Cl)cc2Cl)CC1
inactive: outcome [1] | outcome [2] | outcome [3] | Potency [4] | Potency [5] | outcome [6] | Potency [7]

CCCCC1=NC2(CCCC2)C(=O)N1Cc1ccc(-c2ccccc2-c2nn[nH]n2)cc1
inactive: outcome [1] | outcome [2] | outcome [3] | Potency [4] | Potency [5] | outcome [6] | Potency [7] | outcome [8]

CCCCc1nc2cccnc2n1Cc1ccc(-c2ccccc2-c2nnn[nH]2)cc1
inactive: outcome [1] | outcome [2] | outcome [3] | Potency [4] | Potency [5] | outcome [6]

OCCN1CCN(CCCN2c3ccccc3C=Cc3ccccc32)CC1
inactive: outcome [1] | outcome [2] | outcome [3] | Potency [4] | Potency [5] | outcome [6] | Potency [7] | outcome [8]

CCC(CC)Nc1ccc(C)c(C)c1
inactive: outcome [1] | outcome [2] | outcome [3] | Potency [4] | Potency [5] | outcome [6] | Potency [7] | outcome [8]

CCN(CC)CCOC(=O)C(Cc1cccc2ccccc12)CC1CCCO1 (configuration not stated)
inactive: fluorescence, % of fluorescein [1] 0.0124% [at 18.6 µM] | fluorescence, % of fluorescent control [2] 0.0375% [at 18.6 µM] | activity change [3] -0.0273% [at 18.6 µM] | fluorescence, % of fluorescent control [4] 0.0006% [at 18.6 µM] | fluorescence, % of Rose Bengal [5] 0.633% [at 18.6 µM] | fluorescence, % of fluorescent control [6] -0.0194% [at 18.6 µM] | fluorescence, % of fluorescein control [7] 0.0151% [at 18.6 µM]

CC(CC=O)c1ccccc1 (configuration not stated)
inactive: outcome [1] | outcome [2] | outcome [3] | Potency [4] | Potency [5] | outcome [6] | Potency [7] | outcome [8]

Cc1oc2c(NC(=O)c3c(Cl)cccc3Cl)cccc2c1C(C)(C)O
inactive: outcome [1] | outcome [2] | outcome [3] | Potency [4] | Potency [5] | outcome [6] | Potency [7] | outcome [8]

O=C(O)C(S)C(S)C(=O)O (configuration not stated)
inactive: outcome [1] | outcome [2] | outcome [3] | Potency [4] | Potency [5] | outcome [6] | Potency [7] | outcome [8]

Cc1cc(N)c2cc(NC(=O)Nc3ccc4nc(C)cc(N)c4c3)ccc2n1
inactive: outcome [1] | outcome [2] | outcome [3] | Potency [4] | Potency [5] | outcome [6] | Potency [7] | outcome [8]

COc1cc2c(cc1OC)C(C(C(=O)N(CCc1ccc(OC)c(OC)c1OC)CCc1ccc(OC)c(OC)c1OC)c1ccccc1)=NCC2 (configuration not stated)
inactive: outcome [1] | outcome [2] | outcome [3] | Potency [4] | Potency [5] | outcome [6] | Potency [7] | outcome [8]

CC1=CCCC(C)(C)C12CCC(C)O2 (configuration not stated)
inactive: outcome [1] | outcome [2] | outcome [3] | Potency [4] | Potency [5] | outcome [6] | Potency [7] | outcome [8]

CCCCCCCCCOS(=O)(=O)O
inactive: outcome [1] | outcome [2] | outcome [3] | Potency [4] | Potency [5] | outcome [6] | Potency [7] | outcome [8]

OC(C#CCN1CCCC1)(c1ccccc1)c1ccccc1
inactive: outcome [1] | outcome [2] | outcome [3] | Potency [4] | Potency [5] | outcome [6] | Potency [7] | outcome [8]

Nc1ncn([C@H]2C[C@H](O)[C@@H](CO)O2)c(=O)n1
inactive: outcome [1] | outcome [2] | outcome [3] | Potency [4] | Potency [5] | outcome [6] | Potency [7] | outcome [8]

C1CCCNCCC1
inactive: outcome [1] | outcome [2] | outcome [3] | Potency [4] | Potency [5] | outcome [6] | Potency [7] | outcome [8]

c1ccc(-c2ccccn2)nc1
inactive: outcome [1] | outcome [2] | outcome [3] | Potency [4] | Potency [5] | outcome [6] | Potency [7] | outcome [8]
